Source: PubChem BioAssay AID1159580 (chemical genetic matrix, 2015)
Values joined by “and” are separate entries in the source; they are usually repeats but may differ in a detail not shown here. Equal entries are not always repeated. Among all 5,500 compounds or so, about 2,000 (36%) were called active. Another 18% or so got no clear call; they are omitted. Rule as the data show it: active = normalized growth mostly below about 0.91 (no sharp cut-off); inconclusive = no clear call, values can overlap the other calls; inactive = mostly above about 0.92. This is one part of the list.

Experiment: chemical genetic growth profiling, strain panel (AID 1159580);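 also: tested at 20 µM; growth read once vehicle control cultures reached saturation at 30 °C; 1 = growth at the plate median or of vehicle wells; lower values mean less growth of the strain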
Details: S. cerevisiae deletion strains, growth OD

Measured: normalized growth

COC(=O)CCC(C)C1CCC2C3CC[C@@H]4C[C@H](O)CC[C@]4(C)C3C[C@H](O)[C@]12C (stereo partly drawn)
inactive: locus YAL013W, strain DEP1, stronger effect = lower value 0.983 | locus YAL026C, strain drs2, stronger effect = lower value 1 | locus YAL030W, strain snc1, stronger effect = lower value 0.987 | locus YBR009C, strain hhf1, stronger effect = lower value 0.925 | locus YBR021W, strain FUR4, stronger effect = lower value 1.01 | locus YBR171W, strain sec66, stronger effect = lower value 1.01 | locus YBR229C, strain ROT2, stronger effect = lower value 0.998 | locus YBR231C, strain swc5, stronger effect = lower value 0.978 | locus YBR279W, strain paf1, stronger effect = lower value 0.996 | locus YCL011C, strain gbp2, stronger effect = lower value 0.966 | locus YCL016C, strain dcc1, stronger effect = lower value 0.967 | locus YCL029C, strain bik1, stronger effect = lower value 1.01 | locus YCL061C, strain MRC1, stronger effect = lower value 0.992 | locus YCL069W, strain vba3, stronger effect = lower value 1.01 | locus YCR088W, strain abp1, stronger effect = lower value 1 | locus YDL005C, strain med2, stronger effect = lower value 0.983 | locus YDL035C, strain GPR1, stronger effect = lower value 0.989 | locus YDL040C, strain nat1, stronger effect = lower value 0.985 | locus YDL074C, strain BRE1, stronger effect = lower value 0.849 | locus YDL101C, strain DUN1, stronger effect = lower value 0.973 | locus YDL134C, strain PPH21, stronger effect = lower value 0.951 | locus YDL185W, strain tfp1, stronger effect = lower value 1.02 | locus YDL192W, strain arf1, stronger effect = lower value 0.922 | locus YDR001C, strain nth1, stronger effect = lower value 0.996 | locus YDR069C, strain doa4, stronger effect = lower value 1.04 | locus YDR101C, strain arx1, stronger effect = lower value 1 | locus YDR162C, strain NBP2, stronger effect = lower value 0.928 | locus YDR297W, strain sur2, stronger effect = lower value 0.986 | locus YDR318W, strain mcm21, stronger effect = lower value 0.993 | locus YDR334W, strain swr1, stronger effect = lower value 1.01 | locus YDR335W, strain msn5, stronger effect = lower value 0.975 | locus YDR388W, stronger effect = lower value 1.02 | locus YDR502C, strain sam2, stronger effect = lower value 1.02 | locus YEL003W, strain gim4, stronger effect = lower value 0.99 | locus YEL037C, strain rad23, stronger effect = lower value 1.01 | locus YEL061C, strain CIN8 (second series), stronger effect = lower value 0.999 | locus YEL061C, strain CIN8, stronger effect = lower value 0.975 | locus YER015W, strain faa2, stronger effect = lower value 1 | locus YER016W, strain bim1, stronger effect = lower value 0.962 | locus YER110C, stronger effect = lower value 1.02 | locus YER111C, strain swi4, stronger effect = lower value 0.996 | locus YER155C, strain BEM2, stronger effect = lower value 0.955 | locus YER167W, strain BCK2, stronger effect = lower value 1.01 | locus YFR010W, strain ubp6, stronger effect = lower value 1.04 | locus YGL078C, strain dbp3, stronger effect = lower value 1.02 | locus YGL086W, strain mad1, stronger effect = lower value 0.997 | locus YGL167C, strain pmr1, stronger effect = lower value 0.971 | locus YGL173C, strain kem1, stronger effect = lower value 0.992 | locus YGL227W, strain vid30, stronger effect = lower value 1 | locus YGL240W, strain doc1, stronger effect = lower value 0.928 | locus YGL248W, strain PDE1, stronger effect = lower value 0.95 | locus YGL253W, strain hxk2, stronger effect = lower value 0.985 | locus YGR135W, strain pre9, stronger effect = lower value 1.01 | locus YGR252W, strain gcn5, stronger effect = lower value 0.887 | locus YHR027C, strain rpn1, stronger effect = lower value 1 | locus YHR079C, strain IRE1 (second series), stronger effect = lower value 1 | locus YHR094C, strain hxt1, stronger effect = lower value 1.03 | locus YHR129C, strain ARP1, stronger effect = lower value 0.955 | locus YHR200W, strain rpn10, stronger effect = lower value 1.02 | locus YIL066C, strain RNR3, stronger effect = lower value 0.923 | locus YIL073C, strain SPO22, stronger effect = lower value 1.27 | locus YIL125W, strain kgd1, stronger effect = lower value 1.01 | locus YIR030C, strain dcg1, stronger effect = lower value 1.01 | locus YJL092W, strain hpr5, stronger effect = lower value 1 | locus YJL115W, strain asf1, stronger effect = lower value 1.01 | locus YJL129C, strain trk1, stronger effect = lower value 0.934 | locus YJL134W, strain LCB3, stronger effect = lower value 1.01 | locus YJL154C, strain vps35, stronger effect = lower value 1.01 | locus YJL164C, strain tpk1, stronger effect = lower value 0.957 | locus YJL168C, strain set2, stronger effect = lower value 1.01 | locus YJL187C, strain SWE1 (second series), stronger effect = lower value 0.979 | locus YJL187C, strain SWE1, stronger effect = lower value 0.995
0.923 (inactive) and 0.843 (active): locus YHR030C, strain SLT2, stronger effect = lower value
0.819 (inactive) and 0.826 (active): locus YJL095W, strain BCK1, stronger effect = lower value
active: locus YAL021C, strain ccr4, stronger effect = lower value 1.11 [resistant] | locus YBL061C, strain skt5, stronger effect = lower value 0.9 | locus YBR023C, strain chs3, stronger effect = lower value 0.909 | locus YDR137W, strain rgp1, stronger effect = lower value 0.754 | locus YDR159W, strain sac3, stronger effect = lower value 0.757 | locus YDR195W, strain ref2 0.802 | locus YDR392W, strain spt3, stronger effect = lower value 0.331 | locus YER155C, strain BEM2 (second series), stronger effect = lower value 0.746 | locus YGR229C, strain SMI1, stronger effect = lower value 0.709 | locus YHR013C, strain ard1, stronger effect = lower value 1.34 [resistant] | locus YHR079C, strain IRE1, stronger effect = lower value 0.826 | locus YHR142W, strain chs7, stronger effect = lower value 0.819 | locus YJL095W, strain BCK1 (second series), stronger effect = lower value 0.867 | locus YJL166W, strain qcr8, stronger effect = lower value 0.892
